The record followed here is the GenesisPotency data set.

Out of some 500 compounds screened, about 40 (8%) were called active.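 Rule for the calls: active = mean IC50 below 20 µM in each of the two panels, so potent in both; inactive = the rest.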 The list is a sample of the results.

This assay addresses T1, Neuropilin-1, Homo sapiens (UniProt O14786).
T1 sequence (whole entry): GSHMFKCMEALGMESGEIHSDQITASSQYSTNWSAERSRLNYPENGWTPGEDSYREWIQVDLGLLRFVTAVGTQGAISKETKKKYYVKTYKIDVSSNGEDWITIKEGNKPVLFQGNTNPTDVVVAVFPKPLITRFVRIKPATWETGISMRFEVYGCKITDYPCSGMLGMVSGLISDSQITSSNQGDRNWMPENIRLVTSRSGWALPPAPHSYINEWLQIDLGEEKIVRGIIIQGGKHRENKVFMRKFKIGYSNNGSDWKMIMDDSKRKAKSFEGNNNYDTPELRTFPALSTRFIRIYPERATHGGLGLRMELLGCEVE
Nature of the assay: NRP-1 b1b2 CendR peptide binding inhibitors, dose response, biochemical, FP and AlphaScreen panel (AID 651650). On the technique in general: Alpha assays give light when donor and acceptor beads are brought close together.
`Cn1c(=O)c2[nH]c(COc3ccccc3)nc2n(C)c1=O`: the outcome was inactive.
